The target in assay [1] is N-terminal Xaa-Pro-Lys N-methyltransferase 1 (Homo sapiens) (UniProt Q9BV86). Description: qHTS Assay for Inhibitors of N-terminal methyltransferase 1 (NTMT1): LOPAC validation of the NTMT1 SAHH-coupled ThioGlo3 Assay (AID 1347143). Note: nearly all actives have a fitted effect of over 70% in size. The method, boiled down: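 Fluorescence read-out (excitation 340nm, emission 450nm) of SAH-derived thiol, measured via SAHH coupling and ThioGlo3, taken immediately and after a 30 min room-temperature reaction, then normalized to the background read. Enzyme: NTMT1 at 125nM; cofactor SAM 100uM in the added reagent.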

Assay [2] deals with Zika virus NS2B-NS3 protease. Description: Primary screen GU AMC qHTS for Zika virus inhibitors (AID 1347154). Note: nearly all actives have a fitted effect of over 70% in size. Note: potency is the fitted concentration of half-maximal effect. The procedure, abridged:
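Unlinked Zika NS2B hydrophilic domain/NS3 protease domain noncovalent complex (25 nM final) in 10 mM Tris-HCl pH 8.0, 0.01% Tween 20, with AMC peptide substrate. Fluorescence (ex 340, em 450 nm) change over 15 min, room temperature; percent inhibition fitted to 4-parameter Hill equation.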

For assay [3], the target named is Lysine-specific demethylase 5B (Homo sapiens) (UniProt Q9UGL1). The assay can be described thus: Optimization screen for KDM5B Histone Demethylases FDH coupled qHTS against the LOPAC library (AID 1347166). The procedure, abridged: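 KDM5BDeltaAP (200nM final) preincubated 10 min with compound, then 12.5uM H3K4Me3, 25uM a-ketoglutarate, ascorbate, Fe(II), NAD+ and FDH added; 50mM HEPES pH 7.5, 0.01% Tween-20. NADH fluorescence (340/450 nm) change over 30 min, room temperature.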
(In general: Quantitative high-throughput screening tests each substance at several concentrations.)

Assay [4] deals with Zika virus NS2B-NS3 protease (unlinked complex). The assay can be described thus: Primary screen GU Rhodamine qHTS for Zika virus inhibitors: Unlinked NS2B-NS3 protease assay (AID 1347159). Note: nearly all actives have a fitted effect of over 60% in size. The method, boiled down: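 Percent inhibition derives from the 15-min fluorescence change (ex 480, em 540 nm), normalized to no-enzyme and no-inhibitor wells. Reactions contained 25 nM NS2B-NS3 complex and 1.5 microM substrate in 10 mM Tris-HCl pH 8.0.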

Assay [5] has as its system Zika virus NS2B-NS3 protease (linked construct). Description: Primary screen NINDS Rhodamine qHTS for Zika virus inhibitors (AID 1347160). Note: nearly all actives have a fitted effect of over 55% in size. The procedure, abridged: (§1)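 In 10 mM Tris-HCl pH 8.0 containing 0.01% Tween 20, linked NS2B-NS3 protease (25 nM final) is exposed to test compounds for 15 min. Cleavage of 1.5 microM Rhodamine110 substrate is tracked by fluorescence over 15 min.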

For assay [6], the system named is Zika virus NS2B-NS3 protease (unlinked). The assay can be described thus: Optimization of GU AMC qHTS for Zika virus inhibitors: Unlinked NS2B-NS3 protease assay (AID 1347151). Note: series mostly up to about 52 µM; nearly all actives have a fitted effect of over 80% in size. The procedure, abridged:
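Fluorescence gain (340/450 nm) over 15 min at room temperature, ~20% conversion, gave percent inhibition fitted to a 4-parameter Hill equation; enzyme was unlinked NS2B-NS3 (25 nM final), pH 8.0 Tris buffer.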

The target of the next assay is Furin (Homo sapiens) (UniProt P09958). Description: Furin counterscreen qHTS for Zika virus inhibitors (AID 1347149). Note: nearly all actives have a fitted effect of over 70% in size. Note: potency is the fitted concentration of half-maximal effect. The procedure, abridged: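 Fluorogenic cleavage of BOC-RVRR-AMC (2 microM final, Km ~15 µM) was monitored (ex 340, em 450 nm) at 37C after 15 min RT preincubation of 5 nM furin with compounds in HEPES pH 7.0 buffer with CaCl2 and Triton X-100. Percent inhibition was fitted to a 4-parameter Hill curve.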
For orientation: The purpose of a counterscreen is to sort out artefacts and off-target activity.

Assay [7] is described as follows: Confirmatory screen GU Rhodamine qHTS for Zika virus inhibitors qHTS (AID 1347157). Note: nearly all actives have a fitted effect of over 70% in size. The procedure, abridged: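 Enzyme 25 nM in Tris-HCl pH 8.0 + 0.01% Tween 20; compounds up to 114 microM, 15 min RT dark; + Rhod110 substrate 1.5 microM; read t0 and 15 min; delta fluorescence → % inhibition → 4-parameter Hill fit.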
Assay [8] in a line: Confirmatory screen NINDS Rhodamine qHTS for Zika virus inhibitors (AID 1347161).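 Note: purified Zika NS2B-NS3 protease with linked NS2B cofactor domain and Rhodamine110 peptide substrate; series mostly up to about 110 µM; nearly all actives have a fitted effect of over 60% in size.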 The method, boiled down:
as §1

The subject of assay [9] is Zika virus NS2B-NS3 protease (linked construct). The assay can be described thus: Confirmatory screen NINDS AMC qHTS for Zika virus inhibitors (AID 1347152). The method, boiled down:
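IC50s from 4-parameter Hill fits of percent inhibition, based on AMC fluorescence gain (340/450 nm) over 15 min with 10 microM Bz-Nle-KRR-AMC. Enzyme: 1 nM linked NS2B-NS3 in Tris-HCl pH 8.0; 15-min compound preincubation.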

From PubChem BioAssay (NCATS) come the findings set out here.

Inconclusive results are not listed. Where a call stands in place of a potency, no number is given. The source made the active and inactive calls. Calls come from the whole dose curve; as a rule, active = well fitted curve in the direction sought with a large enough effect; inconclusive = small, poorly fitted or top-dose-only effect, or another doubt; inactive = no such curve, though single readings can be large; an effect the other way counts as inactive or inconclusive.

Sequence of N-terminal Xaa-Pro-Lys N-methyltransferase 1 (Homo sapiens) (Q9BV86 whole entry, looked up): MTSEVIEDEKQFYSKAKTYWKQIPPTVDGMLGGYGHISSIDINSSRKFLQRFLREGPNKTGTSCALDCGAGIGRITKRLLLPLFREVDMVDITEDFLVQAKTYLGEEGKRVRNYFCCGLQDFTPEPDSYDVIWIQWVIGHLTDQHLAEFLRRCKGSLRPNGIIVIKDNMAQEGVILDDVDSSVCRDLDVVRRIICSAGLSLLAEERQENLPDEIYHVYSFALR
Sequence of Lysine-specific demethylase 5B (Homo sapiens) (Q9UGL1 whole entry, looked up): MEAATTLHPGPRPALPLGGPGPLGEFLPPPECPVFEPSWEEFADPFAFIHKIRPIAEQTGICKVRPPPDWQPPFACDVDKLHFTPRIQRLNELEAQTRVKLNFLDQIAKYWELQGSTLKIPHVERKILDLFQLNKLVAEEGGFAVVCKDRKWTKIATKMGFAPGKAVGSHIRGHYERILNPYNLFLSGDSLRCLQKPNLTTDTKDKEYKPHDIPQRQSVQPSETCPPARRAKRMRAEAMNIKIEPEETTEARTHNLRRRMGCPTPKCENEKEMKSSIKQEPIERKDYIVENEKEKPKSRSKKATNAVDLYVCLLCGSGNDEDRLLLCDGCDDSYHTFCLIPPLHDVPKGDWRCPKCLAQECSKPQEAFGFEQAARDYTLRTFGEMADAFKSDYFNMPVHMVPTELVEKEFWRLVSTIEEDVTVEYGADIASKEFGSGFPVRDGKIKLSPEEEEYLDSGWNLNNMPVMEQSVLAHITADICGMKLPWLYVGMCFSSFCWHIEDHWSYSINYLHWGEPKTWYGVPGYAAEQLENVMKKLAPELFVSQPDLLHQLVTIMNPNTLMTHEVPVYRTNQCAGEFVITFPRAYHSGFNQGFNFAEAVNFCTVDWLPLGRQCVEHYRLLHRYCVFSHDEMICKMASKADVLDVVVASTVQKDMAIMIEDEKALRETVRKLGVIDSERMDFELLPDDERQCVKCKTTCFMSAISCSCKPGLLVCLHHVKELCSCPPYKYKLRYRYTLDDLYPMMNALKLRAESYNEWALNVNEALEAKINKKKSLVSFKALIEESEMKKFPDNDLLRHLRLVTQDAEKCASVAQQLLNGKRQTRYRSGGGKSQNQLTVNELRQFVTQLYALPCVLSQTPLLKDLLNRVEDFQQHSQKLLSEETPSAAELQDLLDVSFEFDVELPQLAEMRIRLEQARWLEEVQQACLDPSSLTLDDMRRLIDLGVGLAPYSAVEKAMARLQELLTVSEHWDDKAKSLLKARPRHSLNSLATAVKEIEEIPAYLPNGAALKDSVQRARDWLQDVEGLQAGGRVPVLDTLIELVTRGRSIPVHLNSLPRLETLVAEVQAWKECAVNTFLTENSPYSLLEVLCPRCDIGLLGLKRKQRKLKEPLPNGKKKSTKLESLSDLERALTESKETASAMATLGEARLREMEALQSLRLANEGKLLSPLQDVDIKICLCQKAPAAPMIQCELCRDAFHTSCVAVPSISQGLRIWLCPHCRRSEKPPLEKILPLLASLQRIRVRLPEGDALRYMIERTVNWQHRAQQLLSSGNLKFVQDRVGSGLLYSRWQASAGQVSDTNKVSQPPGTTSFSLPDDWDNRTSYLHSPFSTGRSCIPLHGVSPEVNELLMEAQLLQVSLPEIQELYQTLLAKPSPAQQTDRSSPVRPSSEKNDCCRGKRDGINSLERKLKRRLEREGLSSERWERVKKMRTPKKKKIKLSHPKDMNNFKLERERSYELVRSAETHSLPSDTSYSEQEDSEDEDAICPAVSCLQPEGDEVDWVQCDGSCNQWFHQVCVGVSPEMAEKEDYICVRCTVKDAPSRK
Sequence of Furin (Homo sapiens) (P09958 whole entry, looked up): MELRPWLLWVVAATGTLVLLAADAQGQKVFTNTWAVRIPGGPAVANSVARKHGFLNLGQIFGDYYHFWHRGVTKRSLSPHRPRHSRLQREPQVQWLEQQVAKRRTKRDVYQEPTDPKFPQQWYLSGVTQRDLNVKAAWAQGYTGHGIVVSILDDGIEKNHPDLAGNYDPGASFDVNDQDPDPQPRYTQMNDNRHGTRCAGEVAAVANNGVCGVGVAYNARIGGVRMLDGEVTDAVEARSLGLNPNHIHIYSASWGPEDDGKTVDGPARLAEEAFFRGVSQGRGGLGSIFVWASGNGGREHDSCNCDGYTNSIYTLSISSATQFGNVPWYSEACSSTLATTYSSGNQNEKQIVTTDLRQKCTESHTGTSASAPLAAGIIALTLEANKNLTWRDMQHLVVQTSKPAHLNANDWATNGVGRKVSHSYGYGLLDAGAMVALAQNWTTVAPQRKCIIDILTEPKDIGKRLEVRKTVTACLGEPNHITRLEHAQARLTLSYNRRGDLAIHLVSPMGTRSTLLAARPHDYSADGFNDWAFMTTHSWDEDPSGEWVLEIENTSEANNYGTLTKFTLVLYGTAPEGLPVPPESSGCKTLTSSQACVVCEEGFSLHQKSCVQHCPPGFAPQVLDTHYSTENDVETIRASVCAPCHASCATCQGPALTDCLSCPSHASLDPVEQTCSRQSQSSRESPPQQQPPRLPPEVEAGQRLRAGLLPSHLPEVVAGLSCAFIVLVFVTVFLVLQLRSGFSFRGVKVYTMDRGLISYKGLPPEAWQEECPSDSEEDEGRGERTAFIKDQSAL

With `O=C(O)Cc1cnc[nH]1`, the Potency result in assay [1] and in assay [2] was “inactive” throughout. Besides, in assay [3], the compound was called inactive.
With `CC(=O)NCCc1c[nH]c2ccccc12`, the Potency result in assay [1], in [2], in assay [4] and in assay [5] was “inactive” in each case. In assay [3], the call was inactive.
Take `NC(=NCCC[C@H](N)C(=O)O)N[N+](=O)[O-]`: the Potency entry in assay [1] and in [2] was “inactive” in each case. In addition, the result in assay [3] was inactive.
Consider `CSCC[C@@H](NC(=O)[C@@H](Cc1ccccc1)NC(=O)CNC(=O)CNC(=O)[C@@H](N)Cc1ccc(O)cc1)C(=O)O`, for which, in assay [2], the Potency result was “inactive”.
In the case of `Fc1cc(Br)ccc1CBr`, in [2], the Potency result was “inactive”.
Regarding `CCCCc1ccc(C(=O)O)nc1`, in assay [1], the Potency entry was “inactive”. The call in [3] was inactive.
For `CCCN(CCC)[C@@H]1CCc2ccc(O)cc2C1`, the Potency result in assay [1] and in assay [2] was “inactive” each time. Further, the result in [3] was inactive.
Take `O=C(O)[C@@H]1CCN1`: the Potency entry in assay [1] was “inactive”. The compound was classed as inactive in assay [3].
`CCCN1CCO[C@@H]2c3cc(O)ccc3OC[C@H]21`: the Potency entry in assay [6] and in assay [2] was “inactive” each time. For the same compound, the result in assay [3] was inactive.
In the case of `O=C(O)CC[N+](=O)[O-]`, in assay [1], the Potency entry is “inactive”. In addition, the result in [3] was inactive.
In the case of `NCCc1c[nH]c2ccc(O)cc12`, the Potency result in assay [6], in [2] and in assay [5] was “inactive” in each case. For the same compound, the compound was called inactive in assay [3].
For the compound `C[C@]12COC(=O)C[C@@H]1CC[C@@H]1[C@H]2CC[C@@]2(C)[C@H]1CC[C@]2(C)O`, in assay [2], the Potency entry was “inactive”.
As for `Cn1cnc(CCN)c1`, the Potency entry in assay [1] is “inactive”. Further, the outcome in assay [3] was inactive.
Turning to `OCCCBr`, the Potency entry in assay [2] is “inactive”.
On to `Nc1c(Cl)c(Cl)c(Cl)c(Cl)c1Cl`, for which the Potency result (with Furin (Homo sapiens); in assay [2]; in [7]; in assay [8]) was “inactive” each time.
Consider `CCCN1CCC[C@H](c2cccc(O)c2)C1`, for which, in assay [1], the Potency result was “inactive”. The outcome in [3] was inactive.
Regarding `CS(=N)(=O)CC[C@H](N)C(=O)O` (some centres undefined), in assay [1], the Potency entry is “inactive”. For the same compound, the compound was called inactive in assay [3].
Take `CC(=O)N(C)c1cccc(-c2ccnc3c(C(=O)c4cccs4)cnn23)c1`: the Potency is 24.1 µM (active) with Furin (Homo sapiens), 24.1 µM (active) in assay [9] and 21.5 µM (active) in assay [2]. Further, the Potency entry in assay [4], in assay [5] and in assay [8] was “inactive” throughout.
For `C[C@@H]1O[C@H](C[N+](C)(C)C)C[C@H]1O`, the Potency entry in assay [1] is “inactive”. In assay [3], the compound was classed as inactive.
Turning to `C[N+]1(C)C2CCC1CC(OC(=O)C(CO)c1ccccc1)C2` (centres undefined), the Potency result in assay [1] is “inactive”. Moreover, the outcome in assay [3] was inactive.
In the case of `C[C@]12N[C@H](Cc3ccccc31)c1ccccc12`, in assay [1], the Potency entry is “inactive”. Besides, the call in assay [3] was inactive.
Turning to `C[C@]12CC[C@H]3[C@@H](CCC4=CC(=O)CC[C@@]43C)[C@H]1CC[C@H]2O`, in [2], the Potency entry is “inactive”.
